Rows were chosen to be rich in hits. Some 12% of all compounds tested hit in one or more screens of this group.
KCC2 mod: KCC2 (human) Cl- transport modulation | 2.2% of 190,000 active | B-score of Tl+ flux slope (higher = more flux/activation; lower = inhibition) at 10 µM | AID 1456 | KCC2 cells, thallium flux FluoZin-2 fluorescence | Q9H2X9;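 active = thallium flux slope and its plate-corrected score both differing from the plate sample mean at a set confidence after two filtering rounds, in either direction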;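 also: slope of fluorescence scaled to starting intensity during 10 to 20 s after thallium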
ROMK primary: modulates human ROMK potassium channel activity; P48048; 2% of 130,000 active; Tet-inducible ROMK, thallium flux fluorescence; actives lie on both sides; B-score at 10 µM; AID 1918;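 active = signal ratio slope over the read window, or its plate-corrected B-score, at least 3 SD from the plate mean, either direction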;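 also: B-score of the F/F0 ratio slope over 7 to 12 s after thallium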
Target sequence (P48048 whole entry, looked up): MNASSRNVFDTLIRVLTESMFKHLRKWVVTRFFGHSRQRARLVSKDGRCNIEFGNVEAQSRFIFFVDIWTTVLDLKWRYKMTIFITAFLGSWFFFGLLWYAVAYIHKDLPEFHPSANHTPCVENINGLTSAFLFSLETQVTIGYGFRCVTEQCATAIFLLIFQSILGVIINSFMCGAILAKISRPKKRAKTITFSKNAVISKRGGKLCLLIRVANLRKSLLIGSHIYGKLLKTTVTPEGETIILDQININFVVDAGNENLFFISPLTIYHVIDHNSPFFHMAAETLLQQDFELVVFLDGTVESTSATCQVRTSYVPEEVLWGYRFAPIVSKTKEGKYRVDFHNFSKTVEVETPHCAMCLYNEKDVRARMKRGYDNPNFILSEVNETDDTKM
L major viab: Leishmania major promastigote growth inhibition | Leishmania major promastigotes, resazurin fluorescence viability | inhibition, % at 10 µM | 9% of 200,000 active; in the data active = inhibition above about 50%;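 also: promastigotes grown with compound for 44 hours at 28 °C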
Calpain2 inh: calpain II (pig) inhibition | inhibition, % at 16 µM | 0.37% of 220,000 active | purified calpain II, fluorogenic peptide substrate, 30 min;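 active = inhibition above about 50%, limit read from the data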
WT yeast gro inh: growth inhibition of WT yeast, mitochondrial fusion screen; mitochondrial fusion phenotypic screen, WT strain; inhibition, % at 10 µM; 2.1% of 190,000 active; AID 1362; in the data active = inhibition above about 58%; tested in S. cerevisiae
Hits are given with their value; 0 = inactive; - = no result given.

SMILES	KCC2 mod	ROMK primary	L major viab	Calpain2 inh	WT yeast gro inh
COC(=O)C1=CN(C(C)C)C=C(C(=O)OC)C1c1cc2c(cc1Br)OCO2	-	0	100	0	0
Cc1cc(C)cc(C(=O)N2CC(C)SC2=Nc2cccc(S(=O)(=O)N(C)C)c2)c1 (stereo not drawn)	0	-	98	0	0
Cc1ccc(N=c2ssnc2Cl)cc1	0	-	0	0	0
Cc1cccc(C)c1NC(=O)CCCN1CC(C)OC(C)C1 (stereo not drawn)	-	0	66	0	0
Cc1ccc(-c2nn(-c3ccccc3)cc2CN(Cc2ccccc2)C(=O)c2ccco2)o1	0	0	0	0	0
COC(=O)c1ccc(/C=C(\C#N)c2nc3ccccc3s2)cc1	0	-	0	0	83.8
CCOC(=O)CNC(=O)N1CCCC(C(=O)c2ccc3c(c2)OCO3)C1 (stereo not drawn)	0	0	0	0	0
COc1cc(/C=C/C(=O)Nc2nc3ccc(S(=O)(=O)NC(C)C)cc3s2)cc(OC)c1OC	0	0	0	0	0
CN(C)S(=O)(=O)n1ccnc1	-	0	0	0	0
Cc1ccc(-n2nc(C)cc2N)c(C)c1	0	0	0	0	0
COc1ccccc1C(=O)NC(=Nc1nc2ccccc2o1)NC(=O)c1ccccc1OC	0	0	100	0	0
COc1ccc(OC)c(N/C(=N/c2nc(C)cc(C)n2)NC(C)=O)c1	0	-	-	0	-
CCOC(=O)/C(C#N)=N\Nc1ccc(S(=O)(=O)Nc2nc(C)cc(C)n2)cc1	0	-	0	0	0
COC(=O)C(=C/C(C)=C/c1cccnc1)C(=O)OC	0	0	71	0	0
O=S(=O)(Nc1ccccc1)c1ccc(Oc2ncc(C(F)(F)F)cc2Cl)cc1	-	-	0	0	0
CN(c1cccc(Cl)c1)S(=O)(=O)c1cccc(C(=O)Nc2ccc3c(c2)CCC3)c1	0	0	95	0	0
O=C(C1CC1)N1CCc2cc(Br)cc(S(=O)(=O)NC3CCCCC3)c21	0	-	0	53	0
COc1ccccc1NC(=S)NCCSc1ccc(Cl)cc1	0	-	0	0	78
COc1ccccc1OCCSc1nnc(C)n1-c1ccccc1	0	0	73	0	0
CCCCNS(=O)(=O)c1ccc2nc(SCC(=O)c3ccccc3OC)[nH]c2c1	0	0	99.2	0	0
Cc1cc(N/N=C\c2ccccc2)nc(-c2ccccc2O)n1	0	0	74	0	0
O=C(C1=C(c2ccccc2)C(=O)c2ccccc2C1=O)c1ccccc1	0	0	0	0	0
CCn1c(C)nc2cc(C(=O)N/N=C/c3cccc(O)c3O)ccc21	0	0	98	0	0
COc1ccc(/C=C2\COc3ccccc3C2=O)cc1OC	0	0	100	0	0
Cc1ccc(CNC(=O)CSCc2ccccc2)cc1	0	0	0	0	0
SMILES	KCC2 mod	ROMK primary	L major viab	Calpain2 inh	WT yeast gro inh
CCc1nnc(NC(=O)CCC(=O)NCCc2ccc(OC)c(OC)c2)s1	0	0	60.8	0	0
COc1cc2c3c(c1)/C(=C1/SC(NC(C)=O)=NC1=O)C(=O)N3C(C)(C)C=C2C	0	0	0	0	0
c1ccc(-c2oc3ncnc(NCCN4CCOCC4)c3c2-c2ccccc2)cc1	0	-	98	0	0
O=C(NCCNS(=O)(=O)c1cccc(C(F)(F)F)c1)c1cc(OCC(F)(F)F)ccc1OCC(F)(F)F	0	-	0	0	0
CN1CCN(Cc2nc3ccccc3c(=O)n2CC#N)CC1	0	0	0	0	0
O=[N+]([O-])c1ccccc1S(=O)(=O)Oc1ccc(/C=N/n2cnnc2)cc1	0	0	0	0	0
O=C(N/N=C/c1c[nH]c2ccccc12)C1COc2ccccc2O1 (stereo not drawn)	0	-	0	0	0
COCC(C)NC(C(=O)Nc1ccc(C)c(Cl)c1)c1ccccc1 (stereo not drawn)	0	0	0	0	0
CCN(Cc1ccccc1)S(=O)(=O)c1cc(C(=O)c2c(N)n(C)c(=O)n(C)c2=O)ccc1OC	0	0	0	0	0
O=C(NCC(c1cccnc1)N1CCN(c2ccccc2)CC1)C1CCCCC1 (stereo not drawn)	0	0	74.1	0	0
CCOC(=O)CNC(=O)c1cccnc1Oc1ccc(Cl)cc1	0	0	-	0	-
Cc1ccc(OCC(=O)NNC(=O)C(C)Sc2ncnc3sc(C)c(C)c23)cc1 (stereo not drawn)	-	-	0	91	0

Screens as filed in PubChem.
